The nature of test [1]: binders of probe aFSTL3 on microarray, primary screen, stem cell growth factor project, biochemical, small-molecule microarray, fluorescence 635/667 (AID 1064).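 Further: measures binding of the biotinylated anti-FSTL3 antibody to printed compounds.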 The following applies: higher = more signal.
Test [2] is described as follows: binders from COS7 lysate, DM2A8 probe, primary screen, torsin A project, cell lysate, small-molecule microarray, fluorescence 635/667 (AID 1065). The following applies: higher = more signal, COS7 lysate expressing mutant human TOR1A.
The nature of test [3]: binders of probe aFGF2 on microarray, primary screen, stem cell growth factor project, biochemical, small-molecule microarray, fluorescence 635/667 (AID 1067).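 Further: measures binding of biotinylated aFGF2 protein to printed compounds on slides; z-score merges feature fluorescence and signal-to-noise across triplicate slides.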 The following applies: higher = more signal.
Test [4] can be described thus: binders of probe aFGF10 on microarray, primary screen, stem cell growth factor project, biochemical, small-molecule microarray, fluorescence 635/667 (AID 1071).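 Further: score merges 667 nm spot intensity and signal to noise from triplicate slides.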 The following applies: higher = more signal.
Test [5] has as its target Neurogenic locus notch homolog protein 2 (Homo sapiens) (UniProt Q04721). The experiment in a line: Notch2 binders on small-molecule microarrays, primary screen, biochemical, small-molecule microarray, 635 nm fluorescence, stem cell growth factors (AID 1073). The following applies: Notch2 binding, higher = more signal.
The target of test [6] is Pro-neuregulin-1, membrane-bound isoform (Homo sapiens) (UniProt Q02297). The experiment in a line: NRG1 binders on small-molecule microarrays, primary screen, psychiatric disease protein project, biochemical, small-molecule microarray, fluorescence 635/667 (AID 1075).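 Further: score combines 667 nm spot fluorescence with signal to noise.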 The conditions noted are these: NRG1 binding, 635 nm fluorescence, higher = more signal.
Pro-neuregulin-1, membrane-bound isoform (Homo sapiens), sequence (Q02297 whole entry, looked up, the tested form may be a part, canonical isoform): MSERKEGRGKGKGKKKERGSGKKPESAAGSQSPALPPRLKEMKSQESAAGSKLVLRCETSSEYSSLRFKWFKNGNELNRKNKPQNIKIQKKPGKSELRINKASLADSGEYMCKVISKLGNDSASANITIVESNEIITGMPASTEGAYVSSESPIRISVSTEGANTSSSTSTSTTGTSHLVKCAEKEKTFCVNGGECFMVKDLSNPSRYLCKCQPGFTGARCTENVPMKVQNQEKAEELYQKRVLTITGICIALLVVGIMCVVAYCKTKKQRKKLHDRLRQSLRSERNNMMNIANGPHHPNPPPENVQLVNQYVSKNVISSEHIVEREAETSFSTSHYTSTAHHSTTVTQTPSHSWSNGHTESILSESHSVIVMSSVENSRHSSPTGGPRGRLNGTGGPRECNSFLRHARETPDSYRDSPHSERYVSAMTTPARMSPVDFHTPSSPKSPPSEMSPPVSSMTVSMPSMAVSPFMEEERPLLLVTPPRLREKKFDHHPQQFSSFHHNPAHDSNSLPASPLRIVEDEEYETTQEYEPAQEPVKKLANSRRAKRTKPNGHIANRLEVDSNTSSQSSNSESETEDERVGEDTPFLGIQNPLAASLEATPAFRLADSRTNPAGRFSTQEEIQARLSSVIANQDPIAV
Test [7] concerns Neuregulin-1 EGF-like domain. The experiment in a line: binders of neuregulin-1 EGF-like domain, primary screen, biochemical, small-molecule microarray, 635 nm fluorescence (AID 1081).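 Further: binding of the protein to compounds printed on small-molecule microarray slides.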 The following applies: small-molecule microarray binding, higher = more signal.
The nature of test [8]: FRG1 promoter luciferase signal modulators, primary screen, FRG1 inhibition for FSHD, cell-based, C2C12 myotubes, firefly/Renilla luciferase, luminescence (AID 1084). The conditions noted are these: higher = more signal, called active from +8 up or from −8 down.
The nature of test [9]: binders of probe aFST on microarray, primary screen, stem cell growth factor project, biochemical, small-molecule microarray, fluorescence 635/667 (AID 1086).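 Further: score merges 667 nm fluorescence with signal-to-noise of each printed compound spot.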 The following applies: higher = more signal.
Test [10] is described as follows: binders of probe aHhip on microarray, primary screen, stem cell growth factor project, biochemical, small-molecule microarray, fluorescence 635/667 (AID 1087).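 Further: score merges spot fluorescence at 667nm with spot signal to noise ratio.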 The following applies: higher = more signal.
For test [11], the system named is PRMT1 (protein arginine N-methyltransferase 1). The experiment in a line: PRMT1 binders on small-molecule microarrays, primary screen, biochemical, small-molecule microarray, 635 nm fluorescence (AID 1088).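 Further: binding of Prmt1 protein to compounds spotted on small-molecule microarray slides.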 The following applies: small-molecule microarray binding, higher = more signal.
The nature of test [12]: yeast growth modulation, basal conditions, primary screen, YJM789 clinical isolate, OD600, 24 h (AID 1089).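 Further: growth of clinical yeast isolate S. cerevisiae YJM 789 seeded 1000 cells per well; test concentration not given here.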 The conditions noted are these: S. cerevisiae YJM789 growth, higher = more signal, called active from +8 up or from −8 down.
A short description of test [13]: fission yeast growth modulation, primary screen, strain 972, OD600, 24 h, no modulator (AID 1090).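 Further: basal condition with compound alone and no growth modifier present; test concentration not given here.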 The conditions noted are these: S. pombe 972 growth, higher = more signal, called active from +8 up or from −8 down.
Test [14] can be described thus: S. cerevisiae growth modulation with rapamycin, primary screen, strain BY4716, OD600, 96 h (AID 1091). Further: test concentration not given here. The following applies: higher = more signal, called active from +8 up or from −8 down.
In test [15] the target is Torsin-1A-interacting protein 2 (Homo sapiens) (UniProt Q8NFQ8). The experiment in a line: LULL1 binders on small-molecule microarray, primary screen, cell lysate, human LULL1 lysate, 635/667 nm fluorescence (AID 1092).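 Further: score merges per-feature 667 nm fluorescence with signal-to-noise.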 The conditions noted are these: hLULL1 lysate binding, 635 nm fluorescence, higher = more signal.
Torsin-1A-interacting protein 2 (Homo sapiens), sequence (Q8NFQ8 whole entry, looked up): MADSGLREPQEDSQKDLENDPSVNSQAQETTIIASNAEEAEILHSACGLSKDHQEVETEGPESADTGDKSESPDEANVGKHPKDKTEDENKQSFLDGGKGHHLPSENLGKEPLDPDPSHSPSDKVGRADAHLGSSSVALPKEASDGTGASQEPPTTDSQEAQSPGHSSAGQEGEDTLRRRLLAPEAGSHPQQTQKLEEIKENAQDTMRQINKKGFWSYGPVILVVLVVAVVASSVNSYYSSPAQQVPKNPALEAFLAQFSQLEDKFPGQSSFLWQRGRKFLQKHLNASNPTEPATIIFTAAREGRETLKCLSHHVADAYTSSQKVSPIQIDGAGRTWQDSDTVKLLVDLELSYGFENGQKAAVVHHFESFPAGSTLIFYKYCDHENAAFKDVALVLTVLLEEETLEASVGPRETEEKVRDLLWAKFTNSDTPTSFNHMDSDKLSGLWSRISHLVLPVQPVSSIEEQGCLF
The nature of test [16]: E. coli growth modulation, two-sided OD650, primary screen, E. coli filamentation project, strain DRC41, 24 h (AID 1093).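 Further: MC1000 strain lacking acrAB efflux and sulA so SOS filamentation is blocked; test concentration not given here.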 The conditions noted are these: OD650, 24 h, higher = more signal, called active from +8 up or from −8 down.
A short description of test [17]: small-molecule microarray binders of probe aLefty2, primary screen, biochemical, biotinylated probe, 635/667 nm fluorescence (AID 1094).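 Further: score merges spot fluorescence near 667 nm with spot signal-to-noise ratio.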 The following applies: higher = more signal.
Test [18] concerns Noggin (protein binding on small-molecule microarray). In words: Noggin binders on small-molecule microarray, primary screen, biochemical, 635/667 nm fluorescence (AID 1095).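 Further: score merges 667 nm feature fluorescence with signal to noise over triplicate slides.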 The conditions noted are these: 635 nm fluorescence, higher = more signal.
Test [19] has as its target Neurogenic locus notch homolog protein 3 (Homo sapiens) (UniProt Q9UM47). In words: NOTCH3 binders on small-molecule microarray, primary screen, biochemical, 635/667 nm fluorescence (AID 1096). The following applies: NOTCH3 binding, 635 nm fluorescence, higher = more signal.
A short description of test [20]: small-molecule microarray binders of probe aEGFR, primary screen, biochemical, biotinylated probe, 635/667 nm fluorescence (AID 1097).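 Further: probe is a biotinylated anti-EGFR antibody binding compounds printed on slides; score combines fluorescence near 667 nm and signal to noise of each spot.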 The following applies: higher = more signal.

Activity calls are given as the source filed them.

Neurogenic locus notch homolog protein 3 (Homo sapiens), sequence (Q9UM47 whole entry, looked up): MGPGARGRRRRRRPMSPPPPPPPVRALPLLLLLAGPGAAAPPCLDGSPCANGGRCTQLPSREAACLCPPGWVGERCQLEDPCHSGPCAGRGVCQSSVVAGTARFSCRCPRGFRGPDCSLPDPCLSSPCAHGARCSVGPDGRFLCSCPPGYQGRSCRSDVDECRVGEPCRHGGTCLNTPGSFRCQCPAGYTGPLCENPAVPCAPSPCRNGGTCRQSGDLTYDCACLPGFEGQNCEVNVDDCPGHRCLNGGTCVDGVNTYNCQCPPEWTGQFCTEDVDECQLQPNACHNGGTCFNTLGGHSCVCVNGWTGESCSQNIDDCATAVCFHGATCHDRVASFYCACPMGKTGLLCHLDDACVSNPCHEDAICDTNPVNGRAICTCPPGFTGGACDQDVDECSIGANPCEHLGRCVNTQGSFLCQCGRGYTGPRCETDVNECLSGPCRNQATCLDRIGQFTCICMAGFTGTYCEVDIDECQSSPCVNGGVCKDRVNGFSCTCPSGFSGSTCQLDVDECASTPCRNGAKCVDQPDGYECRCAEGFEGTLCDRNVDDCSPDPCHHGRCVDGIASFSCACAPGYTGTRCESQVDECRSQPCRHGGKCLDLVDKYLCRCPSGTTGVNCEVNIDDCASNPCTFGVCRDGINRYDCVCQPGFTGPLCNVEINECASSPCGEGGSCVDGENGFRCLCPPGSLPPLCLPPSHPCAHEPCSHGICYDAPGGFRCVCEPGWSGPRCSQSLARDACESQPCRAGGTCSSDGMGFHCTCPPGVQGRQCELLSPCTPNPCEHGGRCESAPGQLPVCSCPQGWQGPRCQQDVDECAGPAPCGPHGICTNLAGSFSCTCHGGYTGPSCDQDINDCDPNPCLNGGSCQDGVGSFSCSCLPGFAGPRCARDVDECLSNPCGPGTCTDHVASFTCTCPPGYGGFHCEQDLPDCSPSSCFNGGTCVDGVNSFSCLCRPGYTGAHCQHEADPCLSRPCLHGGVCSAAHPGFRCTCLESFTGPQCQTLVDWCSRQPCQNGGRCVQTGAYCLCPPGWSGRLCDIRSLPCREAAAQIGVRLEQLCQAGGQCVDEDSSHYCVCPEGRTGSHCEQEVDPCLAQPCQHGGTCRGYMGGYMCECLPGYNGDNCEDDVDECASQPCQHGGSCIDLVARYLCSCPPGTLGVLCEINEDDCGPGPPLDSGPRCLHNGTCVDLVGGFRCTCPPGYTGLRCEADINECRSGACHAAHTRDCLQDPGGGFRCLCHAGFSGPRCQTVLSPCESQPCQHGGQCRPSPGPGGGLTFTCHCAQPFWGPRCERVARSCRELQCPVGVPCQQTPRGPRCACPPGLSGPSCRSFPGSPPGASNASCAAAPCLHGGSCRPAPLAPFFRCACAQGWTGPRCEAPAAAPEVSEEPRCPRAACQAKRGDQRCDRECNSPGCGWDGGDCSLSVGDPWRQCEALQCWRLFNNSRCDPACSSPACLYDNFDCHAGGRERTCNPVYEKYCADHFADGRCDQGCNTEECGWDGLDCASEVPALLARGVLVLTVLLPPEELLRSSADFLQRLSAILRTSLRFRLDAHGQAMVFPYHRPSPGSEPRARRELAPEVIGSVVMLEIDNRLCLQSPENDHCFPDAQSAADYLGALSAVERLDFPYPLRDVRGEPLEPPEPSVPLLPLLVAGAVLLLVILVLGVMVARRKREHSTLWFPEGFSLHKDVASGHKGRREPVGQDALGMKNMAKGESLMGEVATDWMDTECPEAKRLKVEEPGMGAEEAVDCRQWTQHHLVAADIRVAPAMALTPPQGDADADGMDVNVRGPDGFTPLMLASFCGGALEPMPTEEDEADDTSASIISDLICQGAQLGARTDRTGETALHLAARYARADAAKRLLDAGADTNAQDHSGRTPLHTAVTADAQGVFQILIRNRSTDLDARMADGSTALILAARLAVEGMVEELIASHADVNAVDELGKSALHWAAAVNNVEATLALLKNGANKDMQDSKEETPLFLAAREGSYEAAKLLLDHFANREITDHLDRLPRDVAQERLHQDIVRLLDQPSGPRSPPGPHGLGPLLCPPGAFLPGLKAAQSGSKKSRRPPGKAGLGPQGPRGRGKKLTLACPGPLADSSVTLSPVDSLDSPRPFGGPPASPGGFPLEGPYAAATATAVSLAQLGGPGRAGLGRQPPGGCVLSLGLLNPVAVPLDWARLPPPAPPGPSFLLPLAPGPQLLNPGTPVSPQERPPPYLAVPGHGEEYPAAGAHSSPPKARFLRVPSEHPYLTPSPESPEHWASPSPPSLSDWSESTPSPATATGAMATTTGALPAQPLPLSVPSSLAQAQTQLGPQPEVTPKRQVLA

As to `CCOC(=O)C1=C[C@@H](C(C)C)N(S(=O)(=O)c2ccc(C)cc2)[C@H]1c1ccc(C(F)(F)F)cc1`, the composite z-score in test [1] was -0.235; in test [2] it was 0.231; in [3] it was 0.112; in test [4] it was 1.05; in [5], 1.67; in test [6] it was 0.497. Moreover, the composite z-score was found to be 1.22 in [7]; 1.69 in test [9]; 0.0873 in test [10]; 1.35 in test [11]; 3.17 in test [15]; 0.127 in test [17]. For the same molecule, the composite z-score in test [18] is 0.745; in [19] it was 1.05; in [20], -0.0122. Moreover, the z-score in test [8] is -2.54 (inactive); in test [12], 1.43 (inactive); in test [13], 1.5 (inactive); in test [14], 2.08 (inactive); in [16], -0.961 (inactive).

As for `CCCCC=C[C@@H](NC(=O)OCc1ccccc1Cl)c1ccccc1`, the composite z-score in [1] was 0.983; in test [2], 0.199; in test [3] it was 0.583; in test [4], 0.711; in test [5], 1.59; in test [6], 1.51. The composite z-score was found to be 1.19 in test [7]; 2.81 in [9]; 0.996 in [10]; 1.48 in test [11]; 2.9 in [15]; 1.09 in [17]. Also, the composite z-score in test [18] came out at 1.34; in test [19], 1.02; in test [20], 0.98. Further, the z-score was 1.31 (inactive) in [8]; 0.952 (inactive) in test [12]; 1.18 (inactive) in [13]; 2.28 (inactive) in [14]; -1.48 (inactive) in test [16].

`C=CCNC(=O)[C@@H]1[C@H]2C(=O)O[C@H](c3ccccc3)[C@H](c3ccccc3)N2[C@H](c2ccc(OCCO)cc2)[C@@]12C(=O)N(C(=O)OCCOC)c1ccc(C#Cc3ccc(OC)cc3)cc12`: the composite z-score was -0.412 in test [1]; 0.1 in test [2]; -0.126 in [3]; 0.0179 in test [4]; 0.801 in test [5]; 1.1 in test [6]. The composite z-score was 1.07 in test [7]; 0.267 in [9]; -0.0955 in test [10]; 1.49 in test [11]; 3.13 in [15]; 0.0645 in [17]. The composite z-score is 1.23 in test [18], 1.05 in [19] and -0.0974 in test [20]. The z-score is -0.309 (inactive) in test [8]; 1.59 (inactive) in test [12]; 1.77 (inactive) in test [13]; 6.26 (inactive) in [14]; 0.361 (inactive) in test [16].

For `[N-]=[N+]=Nc1ccccc1C[C@@]1(C(=O)NCCN2CCOCC2)N=C(c2ccc(OCCCO)cc2)O[C@@H]1c1ccccc1N=[N+]=[N-]`, the composite z-score in test [1] was 0.59; in test [2], 0.639; in test [3], -0.167; in [4], 1.28; in test [5] it was 1.04; in test [6], 1.69. Further, the composite z-score came to 1.29 in test [7]; 0.98 in [9]; 0.122 in test [10]; 1.55 in test [11]; 3.19 in test [15]; 0.0672 in test [17]. Also, the results for the composite z-score in test [18], in test [19] and in [20] were 0.325, 0.811 and 0.0045, respectively. The z-score is -2.04 (inactive) in [8]; -2.36 (inactive) in test [12]; -14.1 (active) in test [13]; -0.321 (inactive) in [14]; -0.485 (inactive) in test [16].

For the molecule `COCCOC(=O)N1C(=O)[C@@]2(c3cc(C#CC4(O)CCCCCC4)ccc31)[C@H](C(=O)Nc1nc3ccccc3s1)[C@H]1C(=O)O[C@H](c3ccccc3)[C@H](c3ccccc3)N1[C@@H]2c1ccc(O)cc1`, the composite z-score in [1] was -0.304; in [2] it was 0.442; in test [3], -0.0202; in test [4] it was 0.539; in [5], 1.24; in test [6] it was 1.46. In addition, the composite z-score in test [7] was 1.2; in [9] it was 1.47; in [10], 0.107; in [11] it was 1.54; in test [15], 2.21; in test [17], -0.0022. Moreover, the results for the composite z-score in test [18], in test [19] and in test [20] were 0.683, 1.04 and 0.0692, respectively. For the same molecule, the z-score was 0.21 (inactive) in test [8]; 0.806 (inactive) in test [12]; 0.572 (inactive) in test [13]; 1.33 (inactive) in [14]; 0.0347 (inactive) in test [16].

For the origin of these results see PubChem BioAssay.
